Assay outcomes as filed in PubChem BioAssay.
CHT PAM = human CHT allosteric activation; actives 0.49% (n = 310,000); AID 488977; CHT-expressing cells, membrane potential dye, choline EC20; hits give high values; LV-AA mutant CHT in HEK293 cells; B-score at 10 µM;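 active means initial fluorescence not abnormally high and integrated response B-score, plate-corrected, over 3 SD above library mean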
Target sequence (Q9GZV3 whole entry, looked up): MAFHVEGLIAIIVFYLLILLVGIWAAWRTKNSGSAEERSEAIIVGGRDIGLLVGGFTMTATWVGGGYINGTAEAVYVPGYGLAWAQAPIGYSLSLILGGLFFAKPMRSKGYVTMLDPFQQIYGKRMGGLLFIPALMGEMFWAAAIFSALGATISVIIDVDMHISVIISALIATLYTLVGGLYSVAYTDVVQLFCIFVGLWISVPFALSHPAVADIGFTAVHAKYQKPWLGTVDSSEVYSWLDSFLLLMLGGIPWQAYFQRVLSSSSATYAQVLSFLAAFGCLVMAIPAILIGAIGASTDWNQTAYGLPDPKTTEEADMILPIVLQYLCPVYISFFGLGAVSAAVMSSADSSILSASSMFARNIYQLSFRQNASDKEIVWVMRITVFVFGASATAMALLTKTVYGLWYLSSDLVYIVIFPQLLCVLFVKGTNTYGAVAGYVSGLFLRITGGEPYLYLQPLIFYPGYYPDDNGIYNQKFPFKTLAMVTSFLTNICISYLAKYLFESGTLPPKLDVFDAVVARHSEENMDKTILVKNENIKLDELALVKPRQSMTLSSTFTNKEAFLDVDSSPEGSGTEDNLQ
Mot1-301 SUMO = inhibitors of SUMOylation pathway: yeast Mot1-301 growth rescue; growth rescue, % at 18.8 µM; actives 1% (n = 320,000); S. cerevisiae Mot1-301 growth rescue, ATP luminescence, 38.5C; percent above DMSO median, 100 means doubled; AID 2716;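 active means every valid replicate shows activation above 250% relative to neutral control wells; inactive means the rest, any valid replicate at or below 250%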
MEKK3 PB1 HTS = raises or lowers MEK5 binding to the human MEKK3 PB1 domain | AID 1529 | Q99759 | bead-based flow cytometry, Alexa488-MEK5 binding to MEKK3; actives lie on both sides; 0 = blocked by unlabeled MEK5, 100 = vehicle | binding response (% of control), % at 10 µM | actives 1.4% (n = 290,000);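 active means binding response more than 3 SD above or below the average of its plate-row segment, actives on both sides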;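 further: Alexa488 bead fluorescence after subtracting the streptavidin-only scavenger bead signal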
MEKK2mut PB1 HTS = signal of MEK5 binding to mutant human MEKK2 PB1 domain; bead flow cytometry, Alexa488-MEK5 binding to MEKK2 mutant; percent response, % at 10 µM; actives 0.35% (n = 290,000); AID 1530; in the data active means percent response above about 24%, passing the limit was not always enough
MEKK2wt PB1 HTS = raises or lowers MEK5 binding to wildtype human MEKK2 PB1 domain | actives 1.1% (n = 290,000) | bead flow cytometry, Alexa488-MEK5 binding to MEKK2 WT; actives lie on both sides | binding response (% of control), % at 10 µM | Q9Y2U5; in the data active means binding response below about 67% or above about 130%
CHT block = inhibits the human high affinity choline transporter; CHT-expressing cells, membrane potential dye, choline response; hits give low values; B-score at 10 µM; actives 0.86% (n = 310,000); AID 488975;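 active means B-score over 3 SD under the library average, and starting fluorescence ratio not unusually high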;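 further: choline stimulus applied at its EC90 after an EC20 pre-addition; B-score computed on integrated fluorescence ratio after choline addition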
Yeast Mot1 SUMO = inhibits SUMO pathway, affecting Mot1-301 yeast growth; shares compounds with Mot1-301 SUMO; growth activity, percent, % at 42 µM; 2,300 tested, under 10 active; AID 493004; S. cerevisiae Mot1-301 galactose growth, ATP luminescence, 24 h; -100 = growth of slx-deleted rescue strain;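 active means Signal drops as the depositor expects, and the fitted half-maximal dose is no more than ten times the top valid tested dose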;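 further: more negative values mean stronger growth rescue toward the control strain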
A number is an active result; – = inactive; · = no result shown; + = active, no number. A selection: hits, their analogues and other compounds. The true share with any hit is near 4.1%.

SMILES	CHT PAM	Mot1-301 SUMO	MEKK3 PB1 HTS	MEKK2mut PB1 HTS	MEKK2wt PB1 HTS	CHT block	Yeast Mot1 SUMO
CNC(=O)Nc1cc(NC(=O)NC)cc(C(F)(F)F)c1	–	586	–	–	–	–	–
CCCCc1ccc(NC(=O)N2CCN(c3cc(C)nc4ccccc34)CC2)c(C)c1	–	–	–	–	–	–	·
O=C(CSc1nc2c(sc3ccccc32)c(=O)n1CCCN1CCCC1)NCC1CCCO1 (stereo not drawn)	–	–	–	–	–	–	·
C(=N\N1CCN(C2c3ccccc3-c3ccccc32)CC1)/c1ccncc1	–	+	–	–	–	–	–
Cc1cc(C)c(NC(=O)CCN2CCN(Cc3ccccc3)CC2)c(C)c1	–	465.1	·	·	·	–	–
COc1ccccc1C(=O)NCC(=O)NCCC(c1ccccc1)c1ccccc1	·	–	·	·	·	·	·
COc1ccc(/C=N/NC(=O)CCC(=O)Nc2ccccc2)cc1OC	–	795	–	–	–	–	–
Cc1ncoc1C(=O)N1CCc2c([nH]c3ccccc23)C1c1ccccc1F (stereo not drawn)	–	–	–	–	–	–	·
COc1ccc(NC2CCCN(C(=O)CCc3scnc3C)C2)cc1 (stereo not drawn)	–	439	–	–	–	–	–
CCc1ccc(NC(=O)CSc2ccc(-c3ccccn3)nn2)cc1	–	–	–	–	–	–	·
CN(CC(=O)Nc1nc2ccccc2s1)S(=O)(=O)c1ccccc1	–	–	–	–	–	–	·
C=CCC1(CC=C)CCCN1C(=O)CC1C(=O)NCCN1Cc1cccc(OC)c1OC (stereo not drawn)	–	–	–	–	–	–	·
COc1cc(NC(=O)c2cc(Cl)ccc2Cl)ccc1-c1cc2ccccc2oc1=O	–	406	–	–	–	–	–
N#Cc1cc2c(nc1SC1CCCCC1O)CCCC2 (stereo not drawn)	–	485	–	–	–	–	–
COc1ccc(NC2CCCN(C(=O)c3csc(C)n3)C2)cc1 (stereo not drawn)	–	774	–	–	–	–	–
CCOC(=O)C1(Cc2cccc(Cl)c2)CCCN(C(=O)CCOC)C1 (stereo not drawn)	–	389	–	–	–	–	–
CCOc1ccc(/C=N/NC(=O)c2ccc(CSc3nc4ccccc4[nH]3)cc2)cc1	–	508.1	–	–	–	–	–
O=C(Nc1ccc(Cl)cc1)c1ccc2c(c1)OCO2	–	–	–	–	–	–	·
COc1ccc(CN2CCNC(=O)C2CC(=O)NCc2cn3ccc(C)cc3n2)c(OC)c1 (stereo not drawn)	–	838.2	–	–	–	–	–
CCCNC(=O)COc1ccc(-c2nn(C)c(=O)c3ccccc23)cc1	–	–	–	–	–	–	·
Cn1c(SCc2ccc(F)cc2Cl)nc2ccccc2c1=O	·	–	·	·	·	·	·
Cc1c(NC(C)c2cc(Cl)ccc2O)c(=O)n(-c2ccccc2)n1C (stereo not drawn)	–	455	–	–	–	–	–
O=C(NCCCn1ccnc1)Nc1cccc2ccccc12	–	762	–	–	–	–	–
C#CCOCCOCCOCCNc1nc(N2CCN(C(=O)C([C@@H](C)CC)n3cc(C(N)CO)nn3)CC2)nc(N2CCN(C(=O)C([C@@H](C)CC)n3cc(C(N)COC(=O)C(F)(F)F)nn3)CC2)n1 (stereo partly drawn)	–	–	–	–	–	–	·
C=CC[C@H](CC(=O)N(CCO)Cc1ccccc1)C(=O)N[C@H](C)COC(=O)[C@@H](CC=C)CC(=O)OC(C)(C)C	·	–	·	·	·	·	·
SMILES	CHT PAM	Mot1-301 SUMO	MEKK3 PB1 HTS	MEKK2mut PB1 HTS	MEKK2wt PB1 HTS	CHT block	Yeast Mot1 SUMO
COC(=O)c1ccc(NS(=O)(=O)N(C)C)cc1	–	–	–	–	–	–	·
CCOC(=O)CCN(c1ccccc1)S(=O)(=O)c1ccc(-c2ccc(=O)[nH]n2)s1	–	588	–	–	–	–	–
COc1ccc(C2=NS(=O)(=O)N(C)C(C(=O)NCc3ccc(F)cc3)=C2)cc1OC	–	–	–	–	–	–	·
OC(COCc1cccs1)CN1CCCCCC1 (stereo not drawn)	–	+	–	–	–	–	–
O=C(O)COC(=O)C1C(c2ccccc2)C(C(=O)O)C1c1ccccc1 (stereo not drawn)	–	–	–	–	–	–	·
C#CCOCCOCCOCCNc1nc(N2CCN(C(=O)[C@H](CCCCN)n3cc(CCCC)nn3)CC2)nc(N2CCN(C(=O)[C@H](CCCCN)n3cc(CCC(=O)O)nn3)CC2)n1	–	–	·	·	·	–	·
COc1ccc(N2C(=O)CSC2c2ccc([N+](=O)[O-])cc2)cc1 (stereo not drawn)	–	580	–	–	–	–	–
CCc1ccccc1NC(=O)CN(C)S(=O)(=O)c1ccc(-c2ccc(=O)[nH]n2)s1	–	–	–	–	–	–	·
Cc1ccc(S(=O)(=O)N2CCCCC2)cc1NC(=O)CSc1ncn[nH]1	–	·	–	–	–	–	·
CC(C)CNc1cc(=O)n(C)c(=O)n1C	–	392	–	–	–	–	–
COc1ccc(Cl)cc1NC(=O)CN(C)C(=O)Cc1n[nH]c(=O)c2ccccc12	–	–	·	·	·	–	·
C#CCOCCOCCOCCNc1nc(N2CCN(C(=O)[C@H]([C@@H](C)CC)n3cc([C@@H](N)CO)nn3)CC2)nc(N2CCN(C(=O)[C@H](CCCCN)n3cc([C@@H](N)C(C)CC)nn3)CC2)n1 (stereo partly drawn)	–	–	–	–	–	–	·
COc1ccc(NC(=O)CCCc2ccccc2)cc1OC	–	382	–	–	–	–	–
Cc1ccc(OCc2cc(C(=O)N3CCc4[nH]cnc4C3c3ccccn3)no2)cc1C (stereo not drawn)	–	–	–	–	–	–	·
Cc1nn2c(-c3ccc(S(=O)(=O)N4CCN(C)CC4)o3)nnc2c2ccccc12	–	–	–	–	–	–	·
CN(C)C(=O)c1ccc(NC(=O)CSc2nnc(-c3cccs3)n2N)cc1	·	–	·	·	·	·	·
Cc1ccccc1-c1nnnn1C1CCS(=O)(=O)C1 (stereo not drawn)	–	+	–	–	–	–	–
CCn1c(CSCc2ccc(F)cc2)nnc1SCC(=O)NCc1ccccc1	–	924	–	–	–	–	–
COc1ccc(C[C@H]2CN3C(=NC[C@H]3C)N2CCNC(=O)c2ccc(C)c(Br)c2)cc1	–	–	–	–	–	–	·
COc1ccc(NC(=S)N/N=C/c2cccn2Cc2ccc(F)cc2)cc1	–	–	–	–	–	–	·
O=C1Nc2c(Br)cccc2C1=O	·	–	·	·	·	·	·
Cc1ccnc(NC(=O)CNC(=O)c2ccc(Br)o2)c1	–	493	·	·	·	–	–
COC(=O)c1cc2c(s1)-c1ccc(OC)cc1CC2	–	477	–	–	–	–	–
CCOC(=O)c1ccccc1NC(=O)CSc1ccc(-c2ccccn2)nn1	–	783	–	–	–	–	–
CCCCn1c(N)c(N(CCOC)C(=O)c2cnccn2)c(=O)[nH]c1=O	–	765	·	·	·	–	–
CC1C(=O)CC(c2ccccc2)NC1c1ccccc1 (stereo not drawn)	–	788.9	–	–	–	–	–
